# Test results as given in PubChem BioAssay (Tox21).
# Results filed as inconclusive are left out. Where a call stands in place of a potency, no number is given. Calls of active or inactive are those of the source. Calls follow the shape of the dose curve; as a rule, active = well fitted activation curve with a large enough effect in the repeat runs; inconclusive = weak or mixed curves; inactive = flat fitted curve, though single readings scatter. Positions of bridges follow the written chain, without caps; N, C: chain ends. Non-standard residues stand in square brackets, D forms with d. Residues, ends and D or L forms follow the SMILES beside them. *: point of attachment. X1 = CC[C@@H](C)[C@@H](N)C1=N[C@H](C(=O)*)CS1; d(aIle) = CC[C@H](C)[C@@H](N)C(=O)O; dOrn = NCCC[C@@H](N)C(=O)O
# Biological target: Nuclear receptor subfamily 1 group I member 2 (Homo sapiens) (UniProt O75469)
# Assay: Human pregnane X receptor (PXR) activation by small molecules, qHTS assay (AID 1346985); also: nearly all actives have a fitted effect of over 40% in size
# Conditions: DPX-2 HepG2 CYP3A4-luciferase, 24 h; series mostly up to 38.3 µM
# How it was run: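 DPX-2 cells (HepG2 co-transfected with a PXR response element and a CYP3A4-promoter luciferase construct) were seeded at 2,000 per well, rested 5 hr at 37C, then exposed to DMSO-dissolved compounds for 24 hr. Activation was read as luciferase luminescence.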
row,Structure (SMILES),Potency
1,O=C(O)/C=C/C(=O)Nc1ccc(S(=O)(=O)Nc2nccs2)cc1,inactive
2,O=C(CCCN1CCN2CCCC2C1)c1ccc(F)cc1 (configuration not stated),inactive
3,CC[C@@H](C)[C@@H](N)C1=N[C@H](C(=O)N[C@@H](CC(C)C)C(=O)N[C@@H](CCC(=O)O)C(=O)N[C@@H](C(=O)N[C@@H]2CCCCNC(=O)[C@@H](CC(N)=O)NC(=O)[C@@H](CC(=O)O)NC(=O)[C@@H](Cc3cnc[nH]3)NC(=O)[C@@H](Cc3ccccc3)NC(=O)[C@@H]([C@H](C)CC)NC(=O)[C@@H](CCCN)NC2=O)[C@@H](C)CC)CS1 (X1-LE[d(aIle)][dK][dOrn][dI][dF][dH][dD][dN]; lactam 4-C),inactive
4,C=CC[N+]1([C@H]2C[C@H]3[C@@H]4CC[C@H]5C[C@H](O)[C@@H](N6CCOCC6)C[C@]5(C)[C@H]4CC[C@]3(C)[C@H]2OC(C)=O)CCCC1,inactive
5,O=C(O)/C=C/C(O)c1ccc(Cl)cc1 (configuration not stated),inactive
6,C=CC[N@@+]12CC[C@@]34c5ccccc5N5/C=C6/[C@H]7C[C@H]8[C@@]9(CC[N@@+]8(CC=C)C/C7=C/CO)c7ccccc7N(/C=C(/[C@@H](C[C@@H]31)/C(=C\CO)C2)[C@H]54)[C@@H]69,inactive
7,CN1C(=O)C[C@@H](C(=O)N[C@@H](Cc2cnc[nH]2)C(=O)N2CCC[C@H]2C(N)=O)NC1=O,inactive
8,C[C@@H]1C(=O)NC2=Nc3cccc(Cl)c3CN21,inactive
9,C[C@]12O[C@H](C[C@]1(O)CO)n1c3ccccc3c3c4c(c5c6ccccc6n2c5c31)CNC4=O,inactive
10,Cc1cn([C@H]2C[C@H](O)[C@@H](CO)O2)c(=O)[nH]c1=O,inactive
11,FC(F)(F)COCC(F)(F)F,inactive
12,CC(C)(O/N=C(\C(=O)N[C@@H]1C(=O)N2C(C(=O)[O-])=C(C[n+]3ccccc3)CS[C@H]12)c1csc(N)n1)C(=O)O,inactive
13,CO/N=C(\C(=O)N[C@@H]1C(=O)N2C(C(=O)[O-])=C(C[n+]3cccc4c3CCC4)CS[C@H]12)c1csc(N)n1,inactive
14,CC12CCC(C1)C(C)(C)C2=O (configuration not stated),inactive
15,C=CC1=C(C(=O)O)N2C(=O)[C@@H](NC(=O)/C(=N\O)c3csc(N)n3)[C@H]2SC1 (stereo in doubt),inactive
16,Cc1cc(N)c2ccccc2[n+]1CCCCCCCCCC[n+]1c(C)cc(N)c2ccccc21,inactive

row,Structure (SMILES),Potency
1,CC(=O)Nc1ccc(OC(C)=O)cc1,inactive
2,NC(N)=NCc1cccc(I)c1,inactive
3,CC(C)[C@H](NC(=O)[C@H](CC(=O)O)NC(=O)[C@H](CCCCN)NC(=O)[C@@H](N)CCCN=C(N)N)C(=O)N[C@@H](Cc1ccc(O)cc1)C(=O)O (H-RKDVY-OH),inactive
4,CC1CCCC(C)N1NC(=O)c1ccc(Cl)c(S(N)(=O)=O)c1 (configuration not stated),inactive
5,O=C[C@H](O)[C@@H](O)[C@@H](O)[C@H](O)CO,inactive
6,CN[C@@H]1[C@@H](O[C@H]2O[C@H](CO)[C@@H](N)[C@H](O)[C@H]2O)O[C@H]2C[C@@H](N)[C@@H](O[C@H]3[C@H](O)[C@@H](O)[C@H](N)C[C@@H]3N)O[C@@H]2[C@@H]1O,inactive
7,CC[C@H]1OC(=O)C[C@@H](O)[C@H](C)[C@@H](O[C@@H]2O[C@H](C)[C@@H](O[C@H]3C[C@@](C)(O)[C@@H](O)[C@H](C)O3)[C@H](N(C)C)[C@H]2O)[C@@H](CC=O)C[C@@H](C)C(=O)/C=C/C(C)=C/[C@@H]1CO[C@@H]1O[C@H](C)[C@@H](O)[C@@H](OC)[C@H]1OC,inactive
8,C[C@@H]1O[C@@H](OC[C@H]2O[C@@H](Oc3c(-c4ccc(OCCO)c(OCCO)c4)oc4cc(OCCO)cc(O)c4c3=O)[C@H](O)[C@@H](O)[C@@H]2O)[C@H](O)[C@H](O)[C@H]1O,inactive
9,Cc1cc(C(=O)NCCc2ccc(S(=O)(=O)NC(=O)NN3CCCCCC3)cc2)no1,inactive
10,NCC1CCC(C(=O)O)CC1 (configuration not stated),inactive
11,OCCCNc1ccccc1,inactive
12,O=C(O)CCCC/C=C(\c1ccccc1)c1cccnc1,inactive
13,Oc1ccc(Cl)c2c1CCC2,inactive
14,CCCCCCCCCCCCCCCCCCOCC(COP(=O)([O-])OCC[N+](C)(C)C)OC (configuration not stated),inactive
15,CNC(=O)OCc1cccc(COC(=O)NC)n1,inactive
16,CO/N=C(\C(=O)N[C@@H]1C(=O)N2C(C(=O)[O-])=C(C[n+]3ccc(N)n3CCO)CS[C@H]12)c1csc(N)n1,inactive
